From PubChem BioAssay (EPA / NIEHS)
Activity calls are given as the source filed them. Rule for the calls: active = hit-call score of the fitted dose curve at least 0.9, where 1 is the maximum; inactive = score below 0.9.

assay: APR_HepG2_CellLoss_1hr: Apredica 1-hour HepG2 Assay for Cell Loss (AID 2282668); conditions: high-content imaging;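 note: curves fitted both ways against DMSO so gain or loss of cells counts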
Procedure: APR_HepG2_1hr is a cell-based, multiplexed-readout assay that uses HepG2, a human liver cell line, with measurements taken at 1 hour after chemical dosing in a 384-well plate.APR_HepG2_CellLoss_1hr is one of 10 assay component(s) measured or calculated from the APR_HepG2_1hr assay. It is designed to make measurements of cell number, a form of viability reporter, as detected with fluorescence intensity signals by HCS Fluorescent Imaging technology.Data from the assay component APR_HepG2_CellLoss_1hr was analyzed into 1 assay endpoint. This assay endpoint, APR_HepG2_CellLoss_1hr, was analyzed with bidirectional fitting relative to DMSO as the negative control and baseline of activity. Using a type of viability reporter, measures of all nuclear dna for gain or loss-of-signal activity can be used to understand the viability at the cellular-level. Furthermore, this assay endpoint can be referred to as a secondary readout, because this assay has produced multiple assay endpoints where this one serves a viability function. To generalize the intended target to other relatable targets, this assay endpoint is annotated to the cell cycle intended target family, where the subfamily is proliferation.
Cells were treated with dimethyl sulfoxide (DMSO) as a solvent control at a final concentration of 0.5% v/v or with compounds in DMSO with a resulting final DMSO concentration of 0.5% v/v. Compound treatment was done at concentrations of 0.39, 0.78, 1.56, 3.12, 6.24, 12.5, 25, 50, 100, and 200 uM in duplicate on each plate. Cells were treated with compounds for 1, 24, or 72 hr. Carbonyl […] m-chloro-phenylhydrazone (CCCP) and taxol were used as positive controls for mitochondrial function and cytoskeletal stability, respectively; DMSO served as the negative control for this experiment. Cells were fixed by the direct addition of 50 uL formaldehyde in Hank's Balanced Salt Solution (HBSS) to a final concentration of 3.7%. After incubation in the fixation medium for 30 min at room temperature (293-298 K), cells were rinsed twice with HBSS and treated with cell permeabilization buffer (16 uL of 0.5% Triton X-100) for 10 min at room temperature (293-298 K) before labeling. For mitochondrial membrane potential and mitochondrial measurements, pre-fixed cells were incubated with 50 uL of MitoTracker Red CMXRos (Invitrogen) at a concentration of 250 nM for 30 min before fixation. In the remaining cases, post-fixed cells were labeled by incubation with a multiplexed mixture of primary antibodies in HBSS for 60 min at room temperature (293-298 K) to detect immunoreactivity of c-Jun (1:500), phospho-histone H3 (1:100), phospho-histone H2A.x (1:200), p53 (1:400), alpha-tubulin (1:200) and Hoechst 33342 (2 ug/mL). Cells were labeled for multiplexed imaging on two separate plates: a) Hoechst 33342, MitoTracker Red, phospho-histone H3, and alpha-tubulin, and b) Hoechst 33342, phospho-histone H2A.x, and c-Jun. A final rinse with HBSS (50 uL) was performed before analysis. The primary and secondary antibodies for the proteins were phospho-histone H3 (rabbit anti-phospho-histone H3 and FITC-donkey anti-rabbit IgG), phospho-histone H2A.x (mouse anti-phospho-histone H2A.x and FITC-donkey anti-mouse IgG), c-Jun (rabbit anti-phospho-c-Jun and Cy3-donkey anti-rabbit IgG), p53 (sheep anti-p53 and Cy5-donkey anti-sheep IgG), alpha-tubulin (mouse anti-alpha-tubulin and Cy5-donkey anti-mouse IgG). These antibodies are available as the CellCiphr HepG2 assay kit (Millipore).Digital images of each well were captured using a Cellomics ArrayScan VTI (Thermo Scientific Cellomics) (0.8 NA objective, 0.63x optical coupler, and XF-93 filter set) at 20x magnification. The images were acquired using the autofocus feature of the ArrayScan instrument, which entails the following steps. First, the camera focuses on channel 1 (Hoechst 33342), where nuclei are identified. Second, a Z offset of 1 um is used for capturing mitochondria (MitoTracker Red). […]

SMILES | outcome | AC50
CCC(CC)Nc1c([N+](=O)[O-])cc(C)c(C)c1[N+](=O)[O-] | inactive | –
O=C(O)c1cc(Oc2ccc(C(F)(F)F)cc2Cl)ccc1[N+](=O)[O-] | inactive | –
CC(C1CC1)C(O)(Cn1cncn1)c1ccc(Cl)cc1 (stereo not given) | inactive | –
S=C1NCCN1 | inactive | –
Cc1ccn2nc(S(=O)(=O)Nc3c(F)cccc3F)nc2n1 | inactive | –
COP(=O)(OC)SCn1c(=O)oc2cc(Cl)cnc21 | inactive | –
CCc1cccc(CC)c1N(COC)C(=O)CCl | inactive | –
CCCSP(=O)(OCC)SCCC | inactive | –
C[Si](Cn1cncn1)(c1ccc(F)cc1)c1ccc(F)cc1 | inactive | –
CC[C@H](C)[C@H]1O[C@]2(C=C[C@@H]1C)C[C@@H]1C[C@@H](C/C=C(\C)[C@@H](O[C@H]3C[C@H](OC)[C@@H](O[C@H]4C[C@H](OC)[C@@H](NC)[C@H](C)O4)[C@H](C)O3)[C@@H](C)/C=C/C=C3\CO[C@@H]4[C@H](O)C(C)=C[C@@H](C(=O)O1)[C@]34O)O2 | – | 16.5 µM (active)
CCOC(=O)CC(SP(=O)(OC)OC)C(=O)OCC (stereo not given) | inactive | –
CNC(=O)ON=C(C)SC | inactive | –
Cc1cc(C2CC2)nc(Nc2ccccc2)n1 | inactive | –
CCCCOC(=O)c1ccccc1C(=O)O | inactive | –
CN1COCN(Cc2cnc(Cl)s2)C1=N[N+](=O)[O-] | inactive | –
CCOP(=O)(OCC)Oc1cc(C)nc(C(C)C)n1 | inactive | –
CCCOCC(=Nc1ccc(Cl)cc1C(F)(F)F)n1ccnc1 | inactive | –
CCOC(=O)COc1cc(-c2nn(C)c(OC(F)F)c2Cl)c(F)cc1Cl | inactive | –
CCOP(=S)(OCC)SCCSCC | inactive | –
COc1ccc(C(=CC(=O)N2CCOCC2)c2ccc(Cl)cc2)cc1OC | inactive | –

SMILES | outcome | AC50
CCOP(=S)(OCC)Oc1ccc2c(C)c(Cl)c(=O)oc2c1 | inactive | –
CCCCSP(=O)(SCCCC)SCCCC | inactive | –
CCOP(=O)(NC(C)C)Oc1ccc(SC)c(C)c1 (stereo not given) | inactive | –
CON=C(C(=O)OC)c1ccccc1CON=C(C)c1cccc(C(F)(F)F)c1 | inactive | –
CCC(=O)Nc1ccc(Cl)c(Cl)c1 | inactive | –
COc1cccc(C(=O)NN(C(=O)c2cc(C)cc(C)c2)C(C)(C)C)c1C | inactive | –
CC(C)=CC1C(C(=O)OCN2C(=O)C3=C(CCCC3)C2=O)C1(C)C (stereo not given) | inactive | –
CCNc1nc(Cl)nc(NC(C)(C)C#N)n1 | inactive | –
CC(C)N(C(=O)SCC(Cl)=C(Cl)Cl)C(C)C | inactive | –
CCOP(=S)(Oc1cnc(C(C)(C)C)nc1)OC(C)C (stereo not given) | inactive | –
CCOP(=S)(OCC)Oc1ccc([N+](=O)[O-])cc1 | inactive | –
C#CCC1=C(C)C(OC(=O)C2C(C=C(C)C)C2(C)C)CC1=O (stereo not given) | inactive | –
CNC(=O)ON=C(SC)C(=O)N(C)C | inactive | –
CCCOc1nn(C(=O)NS(=O)(=O)c2ccccc2C(=O)OC)c(=O)n1C | inactive | –
CC(C)[C@H](C(=O)O[C@H](C#N)c1cccc(Oc2ccccc2)c1)c1ccc(Cl)cc1 | inactive | –
FC(F)C(F)(F)OCC(Cn1cncn1)c1ccc(Cl)cc1Cl (stereo not given) | inactive | –
CCC(=NOC/C=C/Cl)C1=C(O)CC(C2CCOCC2)CC1=O (stereo not given) | inactive | –
CSc1nc(NC(C)C)nc(NC(C)C)n1 | inactive | –
Nc1c(Cl)cc([N+](=O)[O-])cc1Cl | inactive | –
COP(=O)(OC)C(O)C(Cl)(Cl)Cl (stereo not given) | inactive | –
